Tests used:
Type in all cases: functional
[1] = biological target: Solute carrier family 2, facilitated glucose transporter member 1 (Homo sapiens) (UniProt P11166); assay: ST_JUDE_LEISH: Cytotoxicity at 2uM final concentration against transgenic Leishmania Mexicana promastigotes LmGLUT1 that are glucose transport deficient and complemented with the human glucose transporter GLUT1. Activity is measured by DNA content using SYBR green in vitro
[2] = biological target: Hexose transporter 1 (Plasmodium falciparum) (UniProt O97467); assay: ST_JUDE_LEISH: Cytotoxicity at 2uM final concentration against transgenic Leishmania Mexicana promastigotes LmPfHT that are glucose transport deficient and complemented with the Plasmodium falciparum hexose transporter. Activity is measured by DNA content using SYBR green in vitro
[3] = biological target: Glucose transporter (Leishmania mexicana) (UniProt O61059); assay: ST_JUDE_LEISH: Cytotoxicity at 2uM final concentration against transgenic Leishmania Mexicana promastigotes LmGT2 that are glucose transport deficient and complemented with the L. Mexicana glucose transporter 2. Activity is measured by DNA content using SYBR green in vitro

Chain of Solute carrier family 2, facilitated glucose transporter member 1 (Homo sapiens) (P11166 whole entry): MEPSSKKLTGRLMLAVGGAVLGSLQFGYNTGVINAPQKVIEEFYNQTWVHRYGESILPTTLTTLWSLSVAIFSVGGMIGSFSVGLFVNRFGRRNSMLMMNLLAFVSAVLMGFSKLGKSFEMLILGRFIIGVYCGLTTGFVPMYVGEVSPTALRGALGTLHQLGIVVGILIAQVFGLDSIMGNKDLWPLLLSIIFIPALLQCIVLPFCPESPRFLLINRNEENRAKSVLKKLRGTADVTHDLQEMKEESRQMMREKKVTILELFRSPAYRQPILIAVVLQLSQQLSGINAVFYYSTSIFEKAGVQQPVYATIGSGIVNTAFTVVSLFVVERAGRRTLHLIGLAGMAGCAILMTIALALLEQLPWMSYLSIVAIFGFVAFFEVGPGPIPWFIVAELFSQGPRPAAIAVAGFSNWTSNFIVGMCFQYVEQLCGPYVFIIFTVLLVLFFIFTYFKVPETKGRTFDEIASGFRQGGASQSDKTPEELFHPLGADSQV

| SMILES | inhibition [1] [%] | inhibition [2] [%] | inhibition [3] [%] |
| --- | --- | --- | --- |
| Cc1nc(-c2cccc(C(=O)N(Cc3cncn3Cc3cccc(C(F)(F)F)c3)CC3CC3)c2)cs1 | 2.11 | 4.67 | 4.26 |
| CC(=O)c1ccc(-c2cccc3c(CC(=O)Nc4ccc5nccc(N6CCN(C)CC6)c5c4)cccc23)cc1 | 0.38 | 1.03 | -1.81 |
| O=C(Nc1ccc2ccccc2c1)c1ccc(CN2CCC(Cc3ccccc3)CC2)cc1 | -2.67 | -3.63 | 7.65 |
| CCOC(=O)c1[nH]c2ccc(F)cc2c1NC(=O)CN1CCN(c2cccc(C(F)(F)F)c2)CC1 | 0.03 | 0.43 | -2.97 |
| Clc1ccc(-c2[nH]c3ccccc3c2CN2CCC(N3CCCCC3)CC2)cc1 | 15.2 | 14.7 | 15.2 |
| O=C(Nc1cccc(-c2cccc(-c3nc4cc(C(F)(F)F)ccc4[nH]3)c2)c1)c1cccnc1 | 0.56 | 0.29 | -1.51 |
| COc1ccccc1CN1CCC(CNC(=O)c2cc(-c3ccc(N(C)C)cc3)cs2)C1 (stereo unspecified) | 15.2 | 11.8 | 10.9 |
| OCCOCCNCc1cccc(C#Cc2cc3ncnc(Nc4ccc(OCc5cccc(F)c5)c(Cl)c4)c3s2)n1 | -0.5 | 1.33 | 1.82 |
| COc1ccc(CNC2CCCC2)cc1-c1ccc(S(=O)(=O)NCCN2CCCC2)s1 | 1.79 | 2.89 | 3.68 |
| CC(C)NCc1ccc(OCc2cccc(COc3ccc(CNC(C)C)cc3I)c2)c(I)c1 | 112 | 109 | 113 |
| CCNc1cc(C(=O)N[C@@H](Cc2ccccc2)[C@H](O)CNC2CCC(F)(F)CC2)c(F)c(N2CCCCS2(=O)=O)c1 | -0.9 | -1.47 | -1.39 |
| Nc1ncc(-c2ccc(F)cc2)c2ccc(-c3cccc(F)c3)cc12 | 5.19 | 5.19 | 2.72 |
| CN(C)CCC1CCCc2ccc(NC(=O)Nc3cccc(Cl)c3Cl)cc21 (stereo unspecified) | 1.81 | 2.38 | 1.03 |
| Cc1ccccc1C1CCN(C2CCC(NC(=O)/C=C/c3ccc(C(F)(F)F)cc3F)CC2)CC1 (stereo unspecified) | 1.85 | 0.43 | 0.34 |
| Nc1nc(N)c(-c2ccccc2)c(=O)[nH]1 | 4.51 | 3.54 | 1.16 |
| CCCCCCNC(=O)C1Cc2c([nH]c3ccc(Br)cc23)C2(CCN(CCc3ccccc3)CC2)N1 (stereo unspecified) | 13.8 | 10.8 | 9.91 |
| CC(C)CCN1CCC(Oc2ccc(NC(=O)c3cccs3)cc2Cl)CC1 | 0.82 | 4.49 | 3.68 |
| Cc1cc(NC(=O)Nc2cccc(Cl)c2Cl)c2ccccc2n1 | 6.15 | 6.44 | 2.66 |
| CCN1CCC(N(Cc2ccc(-c3ccc(C(F)(F)F)cc3)cc2)C(=O)Cn2c(CCc3cccc(F)c3F)nc(=O)c3ccccc32)CC1 | 1.25 | 2.57 | 3.43 |
| CC(C)C[C@H](NC(=O)c1cc2ccccc2s1)C(=O)N[C@H]1CCN(Cc2ccc(OCCCN(C)C)c(Cl)c2)C1 | 3.21 | 2.95 | 1.32 |
| Cc1cccc2nc(-c3cccc(-c4cccc(NC(=O)c5ccc(=O)[nH]n5)c4)c3)[nH]c12 | 5.27 | 1.34 | 2.2 |
| CC(Sc1nnc(-c2ccccc2Br)[nH]1)C(=O)Nc1ccc(F)cc1 (stereo unspecified) | 10.4 | 9.07 | 6.58 |
| CCCOc1cc(NC(=O)Nc2ccnc3ccccc23)cc(OCCC)c1 | -2.56 | 3 | 3.42 |
| Clc1ccc(-c2nc3cc(-c4ccc5nc(-c6ccc(Cl)cc6)[nH]c5c4)ccc3[nH]2)cc1 | 11.2 | 12.2 | 8.04 |

| SMILES | inhibition [1] [%] | inhibition [2] [%] | inhibition [3] [%] |
| --- | --- | --- | --- |
| N#Cc1ccc2c(c1)CCN(CCC1CCC(NC(=O)/C=C/c3nc4ccccc4s3)CC1)CC2 (stereo unspecified) | 1.83 | 0.31 | -0.08 |
| CC(=O)N(C)C1CCN(Cc2cccc(-c3ccc(-c4nc5cc(C(F)(F)F)ccc5[nH]4)cc3)c2)C1 (stereo unspecified) | 2.39 | -4.29 | 3.1 |
| O=C(/C=C/c1ccc(Cl)c(Cl)c1)NCCCCCN1CCC(NC(=O)Nc2cc(Cl)nc(Cl)c2)CC1 | 1.28 | -0.18 | 0.44 |
| O=C(c1cccc(Br)c1)N1CCN(c2ccc([N+](=O)[O-])c(NC3CC3)c2)CC1 | 4.9 | 4.63 | 1.63 |
| Cc1cccc2nc(-c3cccc(-c4ccc(NC(=O)CN5CCOCC5)cc4)c3)[nH]c12 | 4.78 | 4.5 | 2.97 |
| Nc1c(Cl)cc(C(O)CNCCCCCOCCCc2ccc3ncccc3c2)cc1Cl (stereo unspecified) | 5.88 | 5.02 | 4.94 |
| Cc1ccc(F)cc1S(=O)(=O)NCC(C)c1ccc(NC(=O)Nc2cccc(F)c2)cc1 (stereo unspecified) | 0.16 | 1.6 | -0.29 |
| COc1ccc2nccc([C@@H](O)CN3CCC(NCc4cc5ccc(C#N)cc5[nH]4)CC3)c2c1 | 13.5 | 12.8 | 9.02 |
| COc1cc(Cc2cnc(N)nc2N)cc(OCCCCNS(=O)(=O)C(F)(F)F)c1OC | 1.9 | 1.69 | 1.88 |
| Cc1cccc2nc(-c3ccc(-c4cccc(NC(=O)Nc5ccc(Cl)c(Cl)c5)c4)s3)[nH]c12 | 0.85 | -0.11 | 0.38 |
| COc1ccc(NC(=O)Nc2ccc(Nc3nc(C)cc(N(C)C)n3)cc2)cc1 | 2.57 | 3.61 | 4.41 |
| O=C(NC1CCN(c2ccnc3cc(Cl)ccc23)C1)c1ccc(F)cc1F (stereo unspecified) | 1.51 | 5.62 | 2.89 |
| CCc1ccccc1-c1csc(C(=O)NCC2CCN(Cc3ccc(C(C)(C)C)cc3)C2)c1 (stereo unspecified) | 6.04 | 4.94 | 4.81 |
| O=C(NC1CCN(CC2(c3ccccc3)CCCC2)CC1)c1n[nH]cc1Cl | 0.19 | 0.32 | -0.85 |
| N#Cc1nc2ccc(OCCN(Cc3ccccc3C(F)(F)F)c3ccc(C#N)c(C(F)(F)F)c3)cc2s1 | 9.32 | 6.39 | 8.4 |
| CC1CCCC(C)N1C[C@@H](O)CNS(=O)(=O)c1cccc(C(F)(F)F)c1 (stereo partly specified) | 0.21 | 0.37 | -0.01 |
| COc1ccc2nc(C)cc(N/N=C/c3cccc([N+](=O)[O-])c3)c2c1 | 8.97 | 7.38 | 7.7 |
| Cc1ccc(C(=O)Nc2ccc(Nc3ccnc4cc(-c5ccncc5)ccc34)cc2O)cc1 | -0.09 | -0.05 | 1.37 |
| Cc1cccc2nc(-c3cccc(-c4cccc(NC(=O)CCc5c[nH]cn5)c4)c3)[nH]c12 | 0.79 | 0.27 | 1.56 |
| Nc1nc(N)c2c(ccc3c2ccn3Cc2cccc3ccccc23)n1 | 97.3 | 96 | 88.4 |
| Cc1cccc2nc(-c3cccc(-c4cccc(CNCCNC(=O)c5ccnn5C)c4)c3)[nH]c12 | -1.89 | -1.71 | -2.41 |
| CC1(C)N=C(N)N=C(N)N1OCCCCON1C(N)=NC(N)=NC1(C)C | 3.48 | 3.55 | 3.76 |
| COc1cc(NC(=O)N2CCc3ccc(OCCC4CCCN4C)cc32)cc(C(F)(F)F)c1 (stereo unspecified) | -0.5 | 0.15 | -0.48 |
| O=C(Nc1cccnc1)c1cc(-c2cccnc2)nc2ccc(Br)cc12 | 7.01 | 1.51 | -1.18 |

| SMILES | inhibition [1] [%] | inhibition [2] [%] | inhibition [3] [%] |
| --- | --- | --- | --- |
| COc1ccc2c(NN=Cc3ccc(Cl)cc3)ccnc2c1 | 3.12 | 2.42 | 4.63 |
| Cc1c(-c2cccc(NC(=O)C(C)(C)Oc3ccc(Cl)cc3)c2)nc2ncccn12 | -0.94 | -1.86 | -3.03 |
| COc1ccc2ccccc2c1CON1C(=N)N=C(N)NC1(C)C | 1.59 | 1.46 | 1.5 |
| COc1ccc(NC(=O)c2ccc(Br)c(C)c2)cc1N1CCN(Cc2ccccc2)CC1 | 1.57 | 0.13 | -0.04 |
| Cc1cc(N[C@@H](CC(C)C)C(=O)Nc2ccccc2)nc(NCC2CCCCC2)n1 | 10.2 | 9.8 | 5.12 |
| O=C(Nc1ccc(Cl)cc1)Nc1cccc(-c2cc(CNCCc3ccccc3)oc2-c2ccncc2)c1 | 5.78 | 2.56 | 3.77 |
| Cc1c(Cc2ccccc2Br)cnc2nc(N)nc(N)c12 | 9.6 | 30.2 | 14.2 |
| Cc1nnsc1C(=O)Nc1ccc(-c2ccc(-c3nc4cccc(C)c4[nH]3)s2)cc1 | 5.61 | 2.76 | 2.44 |
| O=C(/C=C/c1ccc(Cl)cc1)NCCCCCN1CCCC(C(=O)Nc2ccc(F)c(Cl)c2)C1 (stereo unspecified) | 2.06 | 1.34 | 2.38 |
| O=C(/C=C/c1ccc(Cl)c(Cl)c1)NCCCCCN1CCC(NC(=O)Nc2ccccc2Cl)CC1 | 0.63 | 0.55 | 0.27 |
| COc1cc2c(cc1C(F)(F)F)N(C(=O)Nc1ccc(Br)cn1)CC2 | -0.2 | 0.68 | -1.31 |
| CC(CNC(=O)c1cc2c(Cl)cc(Cl)cc2[nH]1)CNc1cc(=O)c2ccccc2[nH]1 (stereo unspecified) | -0.17 | 1.37 | 2.08 |
| CCCCCCCc1c(C)nc2ccccc2c1O | 6.82 | 6.3 | 2.82 |
| COc1cc(NC(=O)Nc2cc(C)nc3ccccc23)cc(OC)c1 | 0.54 | 0.94 | 2.05 |
| CCC(Cc1cnc2nc(N)nc(N)c2n1)c1ccc(C(=O)N[C@@H](CCC(=O)O)C(=O)O)cc1 (stereo partly specified) | 11.9 | 22.1 | 3.38 |
| COc1c(C2CCN(CCCCNC(=O)c3ccc(-c4ccc(C#N)cc4)nc3)CC2)ccc2c1CCCC2 | 1.52 | 2.03 | 0.52 |
| CCCc1cc(NCc2ccncc2)nc(Nc2ccc(F)cc2)n1 | 13.4 | 8.66 | 2.99 |
| COCCCNc1sc(S(=O)(=O)c2ccccc2)nc1S(=O)(=O)c1ccc(C)cc1 | -0.53 | -2.3 | 1.51 |
| Cc1cc(C2CCN(CCCCNC(=O)c3ccc(NC(=O)c4ccc(Cl)cc4)cc3)CC2)c(C)cc1OCCN(C)C | 9.34 | 8.76 | 9.76 |
| CC(C)(C)CN1C(=O)C(c2ccccc2)(c2ccccc2)N=C1N | 2.88 | 2.58 | 1.88 |
| CN1CCN(CC(=O)Nc2cccc(-c3ccc(-c4nc5cc(F)ccc5[nH]4)cc3)c2)CC1 | -1.54 | 0.97 | 3 |
| O=C(Nc1ccc(-c2cccc(-c3nc4ccccc4[nH]3)c2)cc1)Nc1ccc(F)c(F)c1F | 0.73 | -0.07 | 0.32 |
| Nc1nc(-c2ccccn2)nc(-n2nc(-c3cccc(C(F)(F)F)c3)cc2N)n1 | 3.56 | 2.31 | 1.29 |
| O=C(/C=C/c1ccc(Cl)c(Cl)c1)N1CCC(CN2CCC(c3c[nH]c4ncccc34)CC2)CC1 | 4.3 | 3.52 | 2.38 |
